One molecule from the supplement of paper PMC11732987, “Enantioselective OTUD7B fragment discovery through chemoproteomics screening and high-throughput optimisation” (Communications Chemistry, 2025) can be followed below.

Common to all, as to assay: log2 ratio of Biotin-Ahx-Ub-VS probe labelling (fragment/DMSO); higher = less target engagement (more negative = stronger competition), active = hit call of the paper (q ≤ 0.05, log2 ratio ≤ -1)
Settings in all cases: compound concentration: 200 uM; treatment time: 3 h

One assay concerns the target T1, OTUD6B (UniProt Q8N6M0).
T1 sequence (whole entry): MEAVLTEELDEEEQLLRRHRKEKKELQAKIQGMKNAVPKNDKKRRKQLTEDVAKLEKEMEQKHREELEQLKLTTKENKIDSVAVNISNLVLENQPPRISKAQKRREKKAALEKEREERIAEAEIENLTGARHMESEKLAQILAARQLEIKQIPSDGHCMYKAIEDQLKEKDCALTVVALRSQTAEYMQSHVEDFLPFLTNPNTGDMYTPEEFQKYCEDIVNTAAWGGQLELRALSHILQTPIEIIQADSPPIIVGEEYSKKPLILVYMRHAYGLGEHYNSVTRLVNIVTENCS
The procedure, abridged: (§1)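 HEK293T lysate in Tris/CHAPS/IGEPAL buffer with protease inhibitors (495 µg per sample) was given fragment at 200 µM or vehicle for 3 h, in triplicate. It then received Biotin-Ahx-Ub-VS at 0.5 µM final for 1 h. Labelled DUBs were NeutrAvidin-enriched, digested with LysC and trypsin, and run by diaPASEF LC-MS/MS. Values are average log2 fragment/vehicle ratios by unpaired t-test on global-median-normalised Spectronaut quantities of proteins with ≥2 unique peptides.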

The target of the next assay is T2, OTUD7B (UniProt Q6GQQ9).
T2 sequence (whole entry): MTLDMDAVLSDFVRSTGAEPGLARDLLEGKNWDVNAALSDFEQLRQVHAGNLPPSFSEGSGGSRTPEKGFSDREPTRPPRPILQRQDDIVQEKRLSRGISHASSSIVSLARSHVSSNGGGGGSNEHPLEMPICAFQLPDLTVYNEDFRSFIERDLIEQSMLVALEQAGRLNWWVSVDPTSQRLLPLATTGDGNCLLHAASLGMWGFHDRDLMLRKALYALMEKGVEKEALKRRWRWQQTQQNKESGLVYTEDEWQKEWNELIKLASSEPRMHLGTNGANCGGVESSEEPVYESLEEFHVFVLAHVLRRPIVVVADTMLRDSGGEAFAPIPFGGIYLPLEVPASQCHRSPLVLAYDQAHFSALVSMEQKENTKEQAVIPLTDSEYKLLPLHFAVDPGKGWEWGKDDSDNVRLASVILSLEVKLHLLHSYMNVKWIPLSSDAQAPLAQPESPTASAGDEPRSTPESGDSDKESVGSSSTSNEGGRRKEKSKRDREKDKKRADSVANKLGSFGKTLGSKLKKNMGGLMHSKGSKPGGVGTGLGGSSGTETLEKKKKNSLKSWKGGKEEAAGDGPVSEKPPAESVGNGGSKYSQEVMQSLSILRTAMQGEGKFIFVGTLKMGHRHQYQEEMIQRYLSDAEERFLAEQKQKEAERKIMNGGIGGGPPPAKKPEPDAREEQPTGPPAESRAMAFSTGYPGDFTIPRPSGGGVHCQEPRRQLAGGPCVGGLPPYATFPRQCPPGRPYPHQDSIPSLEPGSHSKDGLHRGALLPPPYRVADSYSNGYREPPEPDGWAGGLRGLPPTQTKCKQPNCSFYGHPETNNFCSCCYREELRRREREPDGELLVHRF
The procedure, abridged:
as §1

The target of the next assay is PRPF8 (UniProt Q6P2Q9). The procedure, abridged: as §1
In the next assay the target is T3, PSMD7 (UniProt P51665).
T3 sequence (whole entry): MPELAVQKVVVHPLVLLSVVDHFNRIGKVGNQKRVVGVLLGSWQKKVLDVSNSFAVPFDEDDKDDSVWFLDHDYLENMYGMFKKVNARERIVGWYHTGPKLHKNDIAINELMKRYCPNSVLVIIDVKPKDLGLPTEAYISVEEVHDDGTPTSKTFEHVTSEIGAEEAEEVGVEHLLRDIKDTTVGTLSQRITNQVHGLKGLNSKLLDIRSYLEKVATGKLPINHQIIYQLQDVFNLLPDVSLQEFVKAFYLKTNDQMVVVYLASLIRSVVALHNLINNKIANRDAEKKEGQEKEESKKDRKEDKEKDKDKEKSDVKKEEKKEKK
The procedure, abridged:
as §1

The next assay concerns the target UCHL1 (UniProt P09936). In a few lines:
as §1

For the next assay, the target named is T4, UCHL3 (UniProt P15374).
T4 sequence (whole entry): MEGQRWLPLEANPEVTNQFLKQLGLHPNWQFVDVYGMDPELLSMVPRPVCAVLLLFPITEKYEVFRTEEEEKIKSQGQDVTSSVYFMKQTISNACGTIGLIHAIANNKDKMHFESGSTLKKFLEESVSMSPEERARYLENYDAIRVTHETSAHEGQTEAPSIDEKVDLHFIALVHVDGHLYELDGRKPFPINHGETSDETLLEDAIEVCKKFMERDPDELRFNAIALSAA
In a few lines: as §1

Another assay has as its target T5, UCHL5 (UniProt Q9Y5K5).
T5 sequence (whole entry): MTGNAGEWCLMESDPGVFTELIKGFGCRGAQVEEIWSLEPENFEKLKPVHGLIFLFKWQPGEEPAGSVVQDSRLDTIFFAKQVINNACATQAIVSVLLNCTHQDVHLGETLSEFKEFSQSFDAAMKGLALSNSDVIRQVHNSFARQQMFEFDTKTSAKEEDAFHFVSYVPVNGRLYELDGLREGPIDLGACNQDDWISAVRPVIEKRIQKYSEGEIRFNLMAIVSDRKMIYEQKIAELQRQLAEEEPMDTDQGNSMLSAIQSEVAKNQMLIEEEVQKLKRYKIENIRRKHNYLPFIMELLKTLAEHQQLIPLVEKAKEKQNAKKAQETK
The procedure, abridged: as §1

The next assay deals with USP10 (UniProt Q14694). In a few lines:
as §1

For a further assay, the target named is T6, USP15 (UniProt Q9Y4E8).
T6 sequence (whole entry): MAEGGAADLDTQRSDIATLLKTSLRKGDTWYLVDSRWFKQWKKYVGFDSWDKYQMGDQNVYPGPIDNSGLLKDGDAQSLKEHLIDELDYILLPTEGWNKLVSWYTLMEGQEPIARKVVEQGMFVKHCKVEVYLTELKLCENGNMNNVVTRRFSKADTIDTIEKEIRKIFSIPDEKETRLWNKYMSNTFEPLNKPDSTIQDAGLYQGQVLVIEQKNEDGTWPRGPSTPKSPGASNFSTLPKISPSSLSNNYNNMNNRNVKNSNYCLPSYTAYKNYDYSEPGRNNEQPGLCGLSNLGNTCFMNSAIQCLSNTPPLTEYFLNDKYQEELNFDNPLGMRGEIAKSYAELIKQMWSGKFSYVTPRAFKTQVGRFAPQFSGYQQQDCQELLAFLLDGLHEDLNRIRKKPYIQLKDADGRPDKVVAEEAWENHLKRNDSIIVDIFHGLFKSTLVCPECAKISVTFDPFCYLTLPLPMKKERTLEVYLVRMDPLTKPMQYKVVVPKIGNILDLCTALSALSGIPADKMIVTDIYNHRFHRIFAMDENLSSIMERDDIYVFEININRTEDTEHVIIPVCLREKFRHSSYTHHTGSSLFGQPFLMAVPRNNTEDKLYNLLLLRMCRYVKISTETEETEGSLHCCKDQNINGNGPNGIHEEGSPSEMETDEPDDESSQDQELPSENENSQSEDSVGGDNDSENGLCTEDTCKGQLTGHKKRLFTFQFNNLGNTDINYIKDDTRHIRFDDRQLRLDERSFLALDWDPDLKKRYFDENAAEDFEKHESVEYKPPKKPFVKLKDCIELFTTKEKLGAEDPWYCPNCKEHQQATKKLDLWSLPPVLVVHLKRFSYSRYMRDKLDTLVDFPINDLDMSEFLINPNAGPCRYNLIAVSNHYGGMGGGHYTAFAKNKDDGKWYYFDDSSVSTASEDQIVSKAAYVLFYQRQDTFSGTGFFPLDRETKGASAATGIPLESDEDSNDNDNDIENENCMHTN
In a few lines:
as §1

For a further assay, the target named is USP16 (UniProt Q9Y5T5). In a few lines: as §1
Sequence of USP16 (Q9Y5T5 whole entry, looked up): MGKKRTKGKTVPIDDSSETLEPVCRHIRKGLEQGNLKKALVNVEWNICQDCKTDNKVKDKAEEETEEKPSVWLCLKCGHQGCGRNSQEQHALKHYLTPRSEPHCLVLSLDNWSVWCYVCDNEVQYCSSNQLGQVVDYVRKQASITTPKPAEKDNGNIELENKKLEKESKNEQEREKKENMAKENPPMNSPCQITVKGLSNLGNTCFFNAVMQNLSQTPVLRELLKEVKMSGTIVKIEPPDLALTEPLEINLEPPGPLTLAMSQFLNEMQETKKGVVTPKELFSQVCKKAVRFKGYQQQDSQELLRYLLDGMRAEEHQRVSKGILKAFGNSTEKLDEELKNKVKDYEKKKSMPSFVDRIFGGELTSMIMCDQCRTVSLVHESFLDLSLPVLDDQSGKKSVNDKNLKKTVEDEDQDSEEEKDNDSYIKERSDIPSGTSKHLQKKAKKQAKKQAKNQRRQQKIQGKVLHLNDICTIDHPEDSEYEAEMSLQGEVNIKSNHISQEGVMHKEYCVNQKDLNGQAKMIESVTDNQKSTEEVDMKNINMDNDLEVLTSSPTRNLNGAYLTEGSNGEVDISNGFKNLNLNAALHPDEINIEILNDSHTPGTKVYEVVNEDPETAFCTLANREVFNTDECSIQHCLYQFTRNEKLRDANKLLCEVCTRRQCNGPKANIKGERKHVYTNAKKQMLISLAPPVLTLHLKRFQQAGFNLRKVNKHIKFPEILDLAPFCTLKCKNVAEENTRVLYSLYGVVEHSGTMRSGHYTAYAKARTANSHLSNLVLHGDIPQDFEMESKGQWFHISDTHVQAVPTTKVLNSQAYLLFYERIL

Molecules are shown by their SMILES. Values without a mark were called inactive.

Sequence of USP10 (Q14694 whole entry): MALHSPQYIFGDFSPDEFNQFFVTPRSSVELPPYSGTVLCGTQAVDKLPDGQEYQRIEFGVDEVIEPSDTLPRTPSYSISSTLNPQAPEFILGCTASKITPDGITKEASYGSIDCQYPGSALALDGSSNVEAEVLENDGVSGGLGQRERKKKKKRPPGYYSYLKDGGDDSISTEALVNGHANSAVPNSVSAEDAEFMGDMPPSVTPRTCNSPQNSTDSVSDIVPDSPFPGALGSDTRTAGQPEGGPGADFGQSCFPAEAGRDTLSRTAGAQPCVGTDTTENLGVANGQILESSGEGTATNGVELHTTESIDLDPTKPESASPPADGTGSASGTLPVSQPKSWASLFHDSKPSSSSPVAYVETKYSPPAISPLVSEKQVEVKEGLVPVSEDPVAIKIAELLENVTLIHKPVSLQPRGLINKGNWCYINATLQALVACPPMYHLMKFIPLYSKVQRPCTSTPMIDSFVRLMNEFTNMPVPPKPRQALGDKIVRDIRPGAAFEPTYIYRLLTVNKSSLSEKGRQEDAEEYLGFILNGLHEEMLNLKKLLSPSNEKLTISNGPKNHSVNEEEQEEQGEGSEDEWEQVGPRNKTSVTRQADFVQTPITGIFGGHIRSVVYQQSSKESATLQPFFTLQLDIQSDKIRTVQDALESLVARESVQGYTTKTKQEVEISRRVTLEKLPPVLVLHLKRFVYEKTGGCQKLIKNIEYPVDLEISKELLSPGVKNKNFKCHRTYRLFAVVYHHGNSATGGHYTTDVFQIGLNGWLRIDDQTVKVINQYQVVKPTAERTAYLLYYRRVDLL
Sequence of UCHL1 (P09936 whole entry, looked up): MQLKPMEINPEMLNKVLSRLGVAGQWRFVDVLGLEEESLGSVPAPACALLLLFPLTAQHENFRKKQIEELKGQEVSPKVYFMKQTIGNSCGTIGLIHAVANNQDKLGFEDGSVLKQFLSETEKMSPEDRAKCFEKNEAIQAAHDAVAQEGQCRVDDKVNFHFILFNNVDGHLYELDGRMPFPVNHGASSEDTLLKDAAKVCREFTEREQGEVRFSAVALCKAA

In the case of `Cl.O=C(CN1CCN(C(=O)CCl)CC1)Nc1ccc(F)cc1`, the “log2 ratio of Biotin-Ahx-Ub-VS probe labelling” value with OTUD6B was 0.226; in the assay with OTUD7B it was 0.0571; in the assay with PRPF8 it was 0.0678; with PSMD7, 0.149; in the assay with UCHL1, -1.2 (active); with UCHL3 it was 0.501. The “log2 ratio of Biotin-Ahx-Ub-VS probe labelling” value with UCHL5 was -0.0699; with USP10 it was -0.0791; in the assay with USP15, -0.113; with USP16, 0.138.
